Reference: PubChem BioAssay (NCI)
This is part of a sample that, as a whole, favours compounds with a hit. Of some 83,000 tested, about 20% had one in any assay.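 Treatment: one concentration, 48 hours, 96-well format. Scoring: percent growth, with anything below 10 considered active.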 Unmarked numbers belong to inactive results. Activity calls are given as the source filed them.

Tests used:
Assay in all cases: NCI-60 one-dose screen, 48 h (100 = growth as untreated, 0 = no growth, -100 = all killed)
Details in all cases: 10 µM unless noted
[1] = test system: RPMI-8226 leukemia
[2] = test system: OVCAR-8 ovarian
[3] = test system: OVCAR-5 ovarian
[4] = test system: OVCAR-4 ovarian
[5] = test system: SK-OV-3 ovarian
[6] = test system: IGROV1 ovarian
[7] = test system: OVCAR-3 ovarian
[8] = test system: HS 578T breast
[9] = test system: NCI/ADR-RES ovarian

SMILES | growth [1] | growth [2] | growth [3] | growth [4] | growth [5] | growth [6] | growth [7] | growth [8] | growth [9]
Cc1nc2ccc(C(=O)NCc3cc(C(=O)O)c(C)o3)cc2nc1C | 108% | 96.6% | 99.7% | 95.4% | 80.2% | 106% | 101% | 96.8% | 106%
C#C[C@]1(O)CC[C@H]2[C@@H]3CC=C4c5sc(N=C(N)N)nc5CC[C@]4(C)[C@H]3CC[C@@]21C | -29% (active) | 10.1% | 28% | 29% | -57.2% (active) | 14.4% | -44.2% (active) | -39.2% (active) | 29.8%
CN1CCN(C(=O)[C@@]2(C)CC[C@]3(C)CC[C@]4(C)C(=CC[C@@H]5[C@@]6(C)C/C(=C/c7ccncc7)C(=O)C(C)(C)[C@@H]6CC[C@]54C)[C@@H]3C2)CC1 | 12.8% | 50.9% | 88.2% | 37.9% | 55.2% | 56.7% | 50.7% | 54% | 62.1%
COC(=O)c1ccc(CSc2nnc(-c3ccncc3)o2)cc1 | 102% | 101% | 104% | 99.5% | 102% | 98.9% | 112% | 107% | 104%
COc1ccc(-c2nc3sccn3c2/C=C/C(=O)c2c[nH]c3ccccc23)cc1 | 154% | 63.9% | 63.5% | 42.6% | 79.6% | 79.2% | 68.1% | 74.9% | 59.1%
CCOc1cc(N)ccc1C(=O)NCCCN(CC)CC | 95.9% | 118% | 93.9% | 109% | 110% | 96.5% | 105% | 99.1% | 94.2%
C=C1C(=O)O[C@H]2[C@H]1CC/C(COC(=O)NCc1ccc(Cn3c(=O)sn(CCCCl)c3=O)cc1)=C\CC[C@@]1(C)O[C@@H]21 | -30.1% (active) | 43.7% | 69.8% | 15.2% | 91.9% | -36.3% (active) | -87.9% (active) | 88.2% | 104%
Cc1ccc(O)c(C(=O)c2ccccc2Cl)c1 | 112% | 97.6% | 85% | 91.9% | 112% | 102% | 118% | – | 89%
Clc1ccc2c(NCCCN3CCN(c4nc(-n5ccnc5)nc5ccccc45)CC3)ccnc2c1 | -48.6% (active) | 84.2% | 120% | 64.9% | 109% | 86.5% | 90.5% | 85.5% | 90.7%
C=C1c2c(C)nn(-c3ccc(NC(C)=O)cc3)c2N(C)C23CC1C1(C)c4c(C)nn(-c5ccc(NC(C)=O)cc5)c4N(C)C(C)(CC12)C3 (stereo not given) | -50.5% (active) | 40.8% | – | 35% | 48.5% | 64.8% | 34.3% | 62.6% | 43.4%
CN(C)c1ccc(-c2cc(-c3ccc(Nc4nc(Nc5ccccc5)nc(Nc5ccc(Cl)cc5)n4)cc3)nc(N)n2)cc1 | 34.1% | 51.3% | 36.6% | 49.6% | 85.4% | 39.2% | 49.5% | – | 15.5%
COc1ccc(-c2cc(-c3ccc(Nc4nc(Nc5ccccc5)nc(Nc5ccc(Cl)cc5)n4)cc3)nc(N)n2)cc1 | 50.5% | 79% | 66.5% | 56.5% | 119% | 39.2% | 52.6% | – | 69.3%
COc1ccc(Oc2nc(Nc3ccc(N4CCCCC4)nc3)ncc2NC(=O)c2cc(OC)cc(OC)c2)cc1 | 24.4% | 57% | – | 56.7% | 57.6% | 58.3% | 6.75% (active) | 44.6% | 26.1%
CN(C)c1cnccn1 | 65.2% | 92.5% | 114% | 82.3% | 90.9% | 91.1% | 104% | – | 88.6%
O=S(=O)(Nc1ccsc1-c1nc(-c2ccccc2)no1)c1cc(Cl)cc(Cl)c1 | 82.6% | 92.4% | 86.5% | 93.8% | 83.3% | – | 96.7% | 94.1% | 94%
C/C(=N\NC(=O)Cn1c(-c2ccc(S(C)(=O)=O)cc2)nc2cc(Cl)ccc21)c1ccc(Cl)cc1 | 76.4% | 79.5% | 91.2% | 65.9% | 81.3% | 70.6% | – | 80.7% | 86.7%
CCOc1ccc(S(=O)(=O)c2ccc(C)cc2)c2c1no[n+]2[O-] | 67.9% | 90.7% | 99.1% | 67.5% | 77.4% | – | 85.2% | 78.4% | 71.8%
O=S(=O)(NCCNc1cc(-c2c(-c3cccc(O)c3)nc3sccn23)ccn1)c1ccc(Br)cc1 | 38.1% | 47.5% | 109% | 43.1% | 73.7% | 47.4% | – | 59.1% | 80.4%
CC(C)(C)CC(C)(C)Nc1c(-c2ccc(-c3ccccc3)cc2)nc2cnccn12 | 68.7% | 70.2% | – | -26.5% (active) | 76.3% | 66% | 90.2% | 95.5% | 97.7%
